Laboratory results from PubChem BioAssay (NCI).
Compounds without any hit were thinned out: in the full panel of roughly 83,000, 20% have a hit.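 96-well plates, one dose, 48 hours. Percent growth reported; active if below 10.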 The source made the active and inactive calls.

Tests used:
Assay in all cases: NCI-60 one-dose screen, 48 h (100 = growth as untreated, 0 = no growth, -100 = all killed)
Details in all cases: 10 µM unless noted
SR leukemia = test system: SR leukemia
RPMI-8226 leukemia = test system: RPMI-8226 leukemia
OVCAR-8 ovarian = test system: OVCAR-8 ovarian
OVCAR-5 ovarian = test system: OVCAR-5 ovarian
OVCAR-4 ovarian = test system: OVCAR-4 ovarian
SK-OV-3 ovarian = test system: SK-OV-3 ovarian
IGROV1 ovarian = test system: IGROV1 ovarian
OVCAR-3 ovarian = test system: OVCAR-3 ovarian
HS 578T breast = test system: HS 578T breast
NCI/ADR-RES ovarian = test system: NCI/ADR-RES ovarian

Measured: growth

N#CC1=C(N)n2nc(-c3ccncc3)nc2NC1c1cccc2ccccc12 (stereo not given)
inactive: SR leukemia 80.3% | RPMI-8226 leukemia 74.9% | OVCAR-8 ovarian 92.7% | OVCAR-5 ovarian 100% | OVCAR-4 ovarian 80.4% | SK-OV-3 ovarian 98.2% | IGROV1 ovarian 91.2% | OVCAR-3 ovarian 97.4% | HS 578T breast 80.5% | NCI/ADR-RES ovarian 91.9%

COc1ccc(/C=C/C(=O)c2ccc(B(O)O)cc2)cc1O
active: RPMI-8226 leukemia 6.12%
inactive: SR leukemia 19.6% | OVCAR-8 ovarian 89.9% | OVCAR-5 ovarian 88.2% | OVCAR-4 ovarian 114% | SK-OV-3 ovarian 82.7% | IGROV1 ovarian 56.2% | OVCAR-3 ovarian 58.5% | HS 578T breast 70.7% | NCI/ADR-RES ovarian 92.3%

COc1ccc(/C=C\c2cc(OC)c(OC)c(OC)c2)c(NS(=O)(=O)c2ccc(C(C)(C)C)cc2)c1O
active: OVCAR-3 ovarian 0.435% | NCI/ADR-RES ovarian 9.51%
inactive: SR leukemia 16.4% | RPMI-8226 leukemia 27.9% | OVCAR-8 ovarian 21.9% | OVCAR-5 ovarian 32.4% | OVCAR-4 ovarian 28.2% | SK-OV-3 ovarian 31% | IGROV1 ovarian 38.5% | HS 578T breast 35.4%

CCn1c(=O)c2c(=O)c3c4c(oc3oc2c2ccccc21)C(=O)c1ccccc1C4=O
inactive: SR leukemia 80.8% | RPMI-8226 leukemia 33.5% | OVCAR-8 ovarian 10.2% | OVCAR-5 ovarian 118% | SK-OV-3 ovarian 102% | IGROV1 ovarian 68.3% | HS 578T breast 93.7% | NCI/ADR-RES ovarian 45.8%
active: OVCAR-4 ovarian -99.5% | OVCAR-3 ovarian -16.3%

COc1ccc(-c2nc(-c3nc4ccc(F)cc4[nH]3)cc3c2[nH]c2ccccc23)cc1
inactive: SR leukemia 15.5% | OVCAR-8 ovarian 13.6% | OVCAR-5 ovarian 77.8% | OVCAR-4 ovarian 45.8% | SK-OV-3 ovarian 87% | IGROV1 ovarian 27% | OVCAR-3 ovarian 42.3% | HS 578T breast 42.4% | NCI/ADR-RES ovarian 19.7%
active: RPMI-8226 leukemia -5.03%

CC/C=C\C[C@H]1C/C=C2/C(=O)C(Cl)=C[C@@H]2C/C=C\CCCC(=O)O1
active: SR leukemia -2.48% | RPMI-8226 leukemia -14.1% | OVCAR-8 ovarian 3.57% | OVCAR-5 ovarian -25% | OVCAR-4 ovarian -37.8% | SK-OV-3 ovarian -6.42% | IGROV1 ovarian -41.7% | OVCAR-3 ovarian -96.1% | NCI/ADR-RES ovarian 6.27%
inactive: HS 578T breast 17.6%

O=C(O)c1ccc(-n2cc(CNc3ccc(C(F)(F)F)cc3)c(-c3ccccc3)n2)cc1
inactive: SR leukemia 84.1% | RPMI-8226 leukemia 76.6% | OVCAR-8 ovarian 79.8% | OVCAR-5 ovarian 119% | OVCAR-4 ovarian 95.4% | SK-OV-3 ovarian 103% | IGROV1 ovarian 111% | OVCAR-3 ovarian 96.1% | HS 578T breast 93.7% | NCI/ADR-RES ovarian 101%

COc1cc(CCn2nnc3c(NCCCCO)ncnc32)cc(OC)c1
inactive: SR leukemia 96.4% | RPMI-8226 leukemia 95.7% | OVCAR-8 ovarian 101% | OVCAR-5 ovarian 121% | OVCAR-4 ovarian 99.2% | SK-OV-3 ovarian 111% | IGROV1 ovarian 109% | OVCAR-3 ovarian 107% | HS 578T breast 101% | NCI/ADR-RES ovarian 104%

COc1cc2c(cc1OCCCCn1c(-c3cc(=O)c4ccccc4o3)nc3ccccc31)N=C[C@@H]1CCCN1C2=O
active: IGROV1 ovarian -16.3%
inactive: SR leukemia 39.8% | RPMI-8226 leukemia 67.7% | OVCAR-8 ovarian 106% | OVCAR-5 ovarian 111% | OVCAR-4 ovarian 108% | SK-OV-3 ovarian 109% | OVCAR-3 ovarian 111% | HS 578T breast 116% | NCI/ADR-RES ovarian 110%

Nc1ccccc1C#C/C=C\C#Cc1cccc(O)c1
active: IGROV1 ovarian -19.5%
inactive: SR leukemia 13% | RPMI-8226 leukemia 34% | OVCAR-8 ovarian 84.9% | OVCAR-5 ovarian 62.6% | OVCAR-4 ovarian 45% | SK-OV-3 ovarian 74.4% | OVCAR-3 ovarian 43% | HS 578T breast 64.3% | NCI/ADR-RES ovarian 31.8%

COc1ccc(C2SCC(=O)N2NC(=O)c2ccc(NC(=O)c3ccccn3)cc2)cc1OC (stereo not given)
inactive: SR leukemia 90.9% | RPMI-8226 leukemia 96.3% | OVCAR-8 ovarian 98% | OVCAR-5 ovarian 100% | OVCAR-4 ovarian 100% | SK-OV-3 ovarian 102% | IGROV1 ovarian 101% | OVCAR-3 ovarian 101% | HS 578T breast 102% | NCI/ADR-RES ovarian 105%

COc1cc(OC)c(C(=O)/C=C/c2cccc(C(F)(F)F)c2)c(OC)c1
active: SR leukemia 6.07% | RPMI-8226 leukemia 1.61%
inactive: OVCAR-8 ovarian 14.1% | OVCAR-5 ovarian 42.4% | OVCAR-4 ovarian 31.4% | SK-OV-3 ovarian 42.1% | IGROV1 ovarian 11.8% | OVCAR-3 ovarian 17.5% | HS 578T breast 15.4% | NCI/ADR-RES ovarian 17.1%

O=C1CCCCC=C1C[N+](=O)[O-]
active: SR leukemia 2.57%
inactive: RPMI-8226 leukemia 60.6% | OVCAR-8 ovarian 86.8% | OVCAR-5 ovarian 104% | OVCAR-4 ovarian 94.9% | SK-OV-3 ovarian 99.1% | IGROV1 ovarian 91.6% | OVCAR-3 ovarian 61% | HS 578T breast 107% | NCI/ADR-RES ovarian 101%

C=CCN=C1NC(=O)/C(=C/c2cc(C(C)(C)C)c(O)c(C(C)(C)C)c2)S1
inactive: SR leukemia 32.9% | RPMI-8226 leukemia 92.1% | OVCAR-8 ovarian 95.8% | OVCAR-5 ovarian 92.1% | OVCAR-4 ovarian 70.3% | SK-OV-3 ovarian 74.8% | IGROV1 ovarian 85.7% | OVCAR-3 ovarian 46.9% | HS 578T breast 76.9% | NCI/ADR-RES ovarian 70%

COc1ccc2c(c1)NC(=O)CN2c1nc(C)nc2ccccc12
active: OVCAR-3 ovarian -13.9%
inactive: SR leukemia 18.8% | RPMI-8226 leukemia 45.2% | OVCAR-8 ovarian 12.5% | OVCAR-5 ovarian 51.5% | OVCAR-4 ovarian 45.5% | SK-OV-3 ovarian 31.3% | IGROV1 ovarian 18.8% | HS 578T breast 40% | NCI/ADR-RES ovarian 14%

O=C(O)C(Cc1ccccc1)N1C(=O)/C(=C/C(Cl)=C/c2ccc([N+](=O)[O-])cc2)SC1=S (stereo not given)
inactive: OVCAR-8 ovarian 12.1% | OVCAR-5 ovarian 137% | SK-OV-3 ovarian 83.4% | IGROV1 ovarian 36.3% | OVCAR-3 ovarian 10.7% | HS 578T breast 44.6% | NCI/ADR-RES ovarian 68.7%
active: SR leukemia 5.32% | RPMI-8226 leukemia -6.22% | OVCAR-4 ovarian 7.24%

COC(=O)CC/C(C)=N\Nc1ccc([N+](=O)[O-])cc1
inactive: SR leukemia 34.6% | RPMI-8226 leukemia 51.8% | OVCAR-8 ovarian 59.1% | OVCAR-5 ovarian 79.4% | OVCAR-4 ovarian 76.3% | SK-OV-3 ovarian 62.5% | IGROV1 ovarian 74.2% | OVCAR-3 ovarian 88.3% | HS 578T breast 81.7% | NCI/ADR-RES ovarian 78%

O=S(=O)(NCCCNc1nccc(-c2c(-c3ccc(F)c(O)c3)nc3sccn23)n1)c1ccc(Cl)cc1
inactive: SR leukemia 61.6% | RPMI-8226 leukemia 43.1% | OVCAR-8 ovarian 52.9% | OVCAR-5 ovarian 129% | OVCAR-4 ovarian 99.1% | SK-OV-3 ovarian 85.3% | IGROV1 ovarian 80.2% | OVCAR-3 ovarian 88.7% | HS 578T breast 91.1% | NCI/ADR-RES ovarian 103%

COc1ccc(C(=O)c2cc(OC)c(OC)c(OC)c2)cc1/C=C/C(=O)c1ccc(O)cc1
active: RPMI-8226 leukemia 9.18% | OVCAR-3 ovarian -10.5%
inactive: SR leukemia 10.6% | OVCAR-8 ovarian 22.3% | OVCAR-5 ovarian 69.5% | OVCAR-4 ovarian 43.6% | SK-OV-3 ovarian 18.5% | IGROV1 ovarian 45.9% | HS 578T breast 43.4% | NCI/ADR-RES ovarian 16.2%

CN(C)C/C=C/C(=O)Nc1cc2c(Nc3cccc(Cl)c3F)ncnc2cc1OCCOC(F)F
active: SK-OV-3 ovarian -0.955% | IGROV1 ovarian -21.7%
inactive: SR leukemia 51.6% | RPMI-8226 leukemia 58.6% | OVCAR-8 ovarian 34.7% | OVCAR-5 ovarian 29.7% | OVCAR-4 ovarian 27.9% | OVCAR-3 ovarian 23.9% | HS 578T breast 11.2% | NCI/ADR-RES ovarian 32.9%

O=C1OC(c2ccccc2)=N/C1=C\c1ccc([N+](=O)[O-])cc1
inactive: SR leukemia 97.3% | RPMI-8226 leukemia 102% | OVCAR-8 ovarian 111% | OVCAR-5 ovarian 92.8% | OVCAR-4 ovarian 114% | SK-OV-3 ovarian 109% | IGROV1 ovarian 100% | OVCAR-3 ovarian 106% | HS 578T breast 82.6% | NCI/ADR-RES ovarian 104%

CC/C=C\C[C@H](O)C/C=C1/C(=O)C(Cl)=C[C@@H]1C/C=C\CCCC(=O)OC
active: SR leukemia 1.41% | RPMI-8226 leukemia -12.2% | OVCAR-8 ovarian 1.69% | OVCAR-5 ovarian -30% | OVCAR-4 ovarian -47.3% | SK-OV-3 ovarian 8.03% | IGROV1 ovarian -12.6% | OVCAR-3 ovarian -87.8%
inactive: HS 578T breast 35.2% | NCI/ADR-RES ovarian 14%

COc1cc(OC)cc(-c2n[nH]nc2-c2ccc3c(c2)OCO3)c1
active: OVCAR-5 ovarian 4.97% | NCI/ADR-RES ovarian 3.37%
inactive: SR leukemia 14.4% | RPMI-8226 leukemia 26.2% | OVCAR-8 ovarian 28.6% | OVCAR-4 ovarian 52.5% | SK-OV-3 ovarian 16.3% | IGROV1 ovarian 39.5% | OVCAR-3 ovarian 10% | HS 578T breast 12.1%

Cc1cccc(-n2c(C)nc3ccc(NC(=O)NCCCl)cc3c2=O)c1
inactive: SR leukemia 95.9% | RPMI-8226 leukemia 97.6% | OVCAR-8 ovarian 107% | OVCAR-5 ovarian 107% | OVCAR-4 ovarian 107% | SK-OV-3 ovarian 102% | IGROV1 ovarian 102% | OVCAR-3 ovarian 105% | HS 578T breast 99.4% | NCI/ADR-RES ovarian 95.5%

O=C(Nc1ccc(I)cc1)c1cc([N+](=O)[O-])ccc1O
inactive: SR leukemia 36.6% | RPMI-8226 leukemia 10.1% | OVCAR-8 ovarian 39.9% | OVCAR-5 ovarian 54.8% | OVCAR-4 ovarian 30.3% | SK-OV-3 ovarian 38.6% | IGROV1 ovarian 39.6% | OVCAR-3 ovarian 18.3% | HS 578T breast 16.1% | NCI/ADR-RES ovarian 29.1%

O=C1CCCCN1CCCCC#Cc1ccccc1C#Cc1ccccn1
active: IGROV1 ovarian -11.3%
inactive: SR leukemia 98.6% | RPMI-8226 leukemia 107% | OVCAR-8 ovarian 113% | OVCAR-5 ovarian 95.2% | OVCAR-4 ovarian 95.2% | SK-OV-3 ovarian 118% | OVCAR-3 ovarian 104% | HS 578T breast 118% | NCI/ADR-RES ovarian 92.2%

CCCCCCCCCCC/C=C\C[C@H](O)C/C=C1/C(=O)C=C[C@@H]1C/C=C\CCCC(=O)OC
active: SR leukemia 6.46% | RPMI-8226 leukemia -10.2% | OVCAR-8 ovarian 7.18% | OVCAR-4 ovarian -1.25% | IGROV1 ovarian -15.9% | OVCAR-3 ovarian -46.2% | NCI/ADR-RES ovarian 9.04%
inactive: OVCAR-5 ovarian 21.9% | SK-OV-3 ovarian 26.8% | HS 578T breast 18%
